{"source": "PubChem BioAssay AID1463", "about": "(National Center for Advancing Translational Sciences (NCATS), 2008)", "note": "Hit rate of the full screen: of about 280,000 compounds, about 2,600 (0.93%) were called active. About 8% were inconclusive and are not listed. Calls come from the whole dose curve; as a rule, active = well fitted curve in the direction sought with a large enough effect; inconclusive = small, poorly fitted or top-dose-only effect; inactive = flat fitted curve, though single readings scatter. Shown is part of a subset that was picked to be rich in actives. % is set by controls: 0 for no effect and ±100 for the full control effect; potency is the fitted concentration of half-maximal effect; tags give direction and shape of the fitted curve or compound fluorescence and quenching.", "data": [{"test": "Counterscreen qHTS for Inhibitors of Tau Fibril Formation, Fluorescence Polarization; note: nearly all actives have a fitted effect of over 55% in size", "settings": "tau K18 P301L (four-repeat tau fragment) Alexa594 fluorescence, heparin fibrillization; series mostly up to 57.7 µM; activity change, negative = decrease: at the top concentration", "text": "NIH Molecular Libraries Probe Production Network [MLPCN]\nNIH Chemical Genomics Center [NCGC]\nAssay Provider: Carlo Ballatore, University of Pennsylvania\nThe microtubule-associated protein tau is an abundant protein in the axons of neurons that stabilizes microtubules. With its ability to modulate microtubule dynamics, tau contributes directly or indirectly, to key structural and regulatory cellular functions. Particularly important is the influence tau exerts on axonal transport, which allows signaling molecules, trophic factors and other essential cellular constituents to travel along the axons. Under pathological conditions, tau becomes sequestered into insoluble aggregates called neurofibrillary tangles. This phenomenon is believed to have pathological consequences by promoting axonal transport deficits that ultimately lead to synaptic dysfunction and neuronal loss. To identify inhibitors of tau aggregation, a heparin-induced tau fibril formation assay was used that employed a recombinantly expressed fragment of tau, K18 (Q242-E372), bearing a P301L mutation (Gustke et al. 1994; Hong et al. 1998). […] Total fluorescence (555 nm excitation and 632 nm emission) was measured to identify fluorescent or absorbent compounds at this wavelength. Such compounds may be artifacts that interfere with the Alexa 594 Tau fluorescence polarization assay.\nGustke, N., B. Trinczek, et al. (1994). \"Domains of tau protein and interactions with microtubules.\" Biochemistry 33(32): 9511-22.\nHong, M., V. Zhukareva, et al. (1998).\nLi, W. and V. M. Lee (2006). \"Characterization of two VQIXXK motifs for tau fibrillization in vitro.\" Biochemistry 45(51): 15692-701.\nvon Bergen, M., S. Barghorn, et al. (2001). \"Mutations of tau protein in frontotemporal dementia promote aggregation of paired helical filaments by enhancing local beta-structure.\" J Biol Chem 276(51): 48165-74.\nNCGC Assay Protocol Summary:\nFor screening, 2 uL/well human K18 P301L (15 uM unlabeled and 0.24 uM Alexa 594-labeled tau final concentrations) in reagent buffer (100 mM sodium acetate pH 7) was dispensed into black solid 1536-well plates (Grenier) using a solenoid-based dispenser. Following transfer of 23 nL compound or DMSO vehicle by a pin tool, 2 uL/well heparin (20 uM final concentration) in reagent buffer was added and the plate centrifuged 15 s at 1000 RPM. Plates were incubated 6 hr at 37 C and then 1 uL/well ThT (30 uM final concentration) was added. After a 1 hr ambient incubation, the plates were read by an Envision (Perkin Elmer) to monitor Alexa 594 FP (555 nm excitation and 632 nm emission).\nKeywords: NIH Roadmap, MLPCN, MLI, MLSMR, NCGC, qHTS, tau, tauopathies, Alzheimer's disease, fibril, neurodegeneration, aggregation", "values": [{"smiles": "CCOc1ccc(CCNC(=O)c2ccc3c(c2)sc2nc(-c4ccc(F)cc4)cn23)cc1OCC", "activity change, negative = decrease": "-23.8% (inactive)"}, {"smiles": "CSc1nc(Nc2ccc(F)cc2)cc(-c2ccccc2)n1", "Potency": "7.08 µM [quencher] (active)"}, {"smiles": "O=C(Cn1cc(SCc2cccc(Cl)c2)c2ccccc21)N1CCCCC1", "activity change, negative = decrease": "-24.4% (inactive)"}, {"smiles": "Cc1ccc(C)c2sc(NC(=O)c3ccc(S(=O)(=O)N4CCCC4)cc3)nc12", "activity change, negative = decrease": "-21.1% (inactive)"}, {"smiles": "O=C(CN1C(=O)COc2ccc(S(=O)(=O)N3CCOCC3)cc21)N1CCN(c2cccc(Cl)c2)CC1", "activity change, negative = decrease": "-9.08% (inactive)"}, {"smiles": "Cc1cc(C)cc(NC(=O)CSc2nc3nccnc3c(=O)n2CCc2c[nH]c3ccccc23)c1", "activity change, negative = decrease": "1.4% (inactive)"}, {"smiles": "CC1(C)CN=C(N2CCN(c3ncnc4sc5c(c34)CCCC5)CC2)S1", "activity change, negative = decrease": "2.38% (inactive)"}, {"smiles": "Cc1ccc(C)c(CNC(=O)c2cc3ccccn3n2)c1", "activity change, negative = decrease": "-15.9% (inactive)"}, {"smiles": "COc1cccc(CC(=O)Nc2ccc(-c3csc(C)n3)cc2)c1", "activity change, negative = decrease": "-18.4% (inactive)"}, {"smiles": "Cc1cccc(Cn2c(CN3CCC(C(=O)NCc4ccccc4Cl)CC3)cc3ccccc32)c1", "activity change, negative = decrease": "-1.33% (inactive)"}, {"smiles": "Cc1cccc(-n2ncc(C(=O)N3CCN(c4ccc(Cl)cc4)CC3)c2C2CCN(C(=O)OC(C)(C)C)CC2)c1", "activity change, negative = decrease": "-17.5% (inactive)"}, {"smiles": "Cc1ccc(NC(=O)Nc2sc3nc4n(c(=O)c3c2C)CCC(C)CC4)c(Cl)c1", "note": "(configuration not stated)", "Potency": "7.08 µM [quencher] (active)"}, {"smiles": "CN=c1scc(-c2cc(OC)ccc2OC)n1/N=C/c1c(C)[nH]c2ccccc12", "Potency": "12.6 µM [quencher] (active)"}, {"smiles": "COCCNc1ccnc(-c2cccc(NS(C)(=O)=O)c2)n1", "activity change, negative = decrease": "-11.8% (inactive)"}, {"smiles": "Cn1ccc(NC(=O)Nc2ccc(Cl)cc2)n1", "activity change, negative = decrease": "-10.6% (inactive)"}, {"smiles": "COc1ccc2[nH]cc(CCNc3nc(-c4cccc(NS(C)(=O)=O)c4)nc4ccccc34)c2c1", "Potency": "28.2 µM [quencher] (active)"}, {"smiles": "CCOc1ccc(NC(=O)c2c(NC(=O)Cc3ccccc3)sc3c2CCCCC3)cc1", "activity change, negative = decrease": "-17.4% (inactive)"}, {"smiles": "COc1ccc(C)cc1NC(=O)NCc1ccccn1", "activity change, negative = decrease": "2.13% (inactive)"}, {"smiles": "COc1cc(NS(=O)(=O)c2cccs2)cc(OC)c1", "activity change, negative = decrease": "-14.8% (inactive)"}, {"smiles": "O=C(Nc1cccc(Cl)c1)OCc1ccccn1", "activity change, negative = decrease": "-16.9% (inactive)"}, {"smiles": "CC(C)=CCc1c(O)c(CC=C(C)C)c2occ(-c3ccc(O)cc3)c(=O)c2c1O", "Potency": "15.8 µM [quencher] (active)"}, {"smiles": "COC(=O)CCNC(=O)c1ccc2[nH]c(C)c(C)c2c1", "activity change, negative = decrease": "-13.3% (inactive)"}, {"smiles": "CCCN(C(=O)Cn1ncc2c([nH]c3ccc(C)cc32)c1=O)c1ccccc1C", "activity change, negative = decrease": "-19.4% (inactive)"}, {"smiles": "CCN(CCCNC(=O)c1cc2cc3cc(OC)ccc3nc2s1)c1ccccc1", "Potency": "4.47 µM [quencher] (active)"}, {"smiles": "O=C(CSCc1cnn(-c2ccccc2)c1-n1cccc1)NCc1ccc(Cl)cc1", "activity change, negative = decrease": "14.4% (inactive)"}, {"smiles": "O=C(NCC(c1ccc2c(c1)OCO2)N1CCN(c2ccccc2)CC1)C(=O)Nc1ccccc1F", "note": "(configuration not stated)", "activity change, negative = decrease": "-27.4% (inactive)"}, {"smiles": "CN(C)c1ccc(/C=N/N(Cc2ccccc2)c2ccccc2)cc1", "activity change, negative = decrease": "6.03% (inactive)"}, {"smiles": "CCN(CC)c1ccc(/C=N/Nc2nc(C)cc(C)n2)c(O)c1", "activity change, negative = decrease": "2.1% (inactive)"}, {"smiles": "NS(=O)(=O)c1ccc(CCNC(=O)Nc2ccc(Cl)cc2)cc1", "activity change, negative = decrease": "15.1% (inactive)"}, {"smiles": "Cc1ccccc1NC(=S)NNC(=O)c1cccc(Br)c1", "activity change, negative = decrease": "-9.27% (inactive)"}, {"smiles": "Cc1cc([N+](=O)[O-])ccc1NC(=O)c1ccc(NC(=O)C(C)C)cc1", "activity change, negative = decrease": "-6.04% (inactive)"}, {"smiles": "CCn1c2ccccc2c2cc(NC(=O)CNC)ccc21", "activity change, negative = decrease": "-25.8% (inactive)"}, {"smiles": "Oc1ccc2ccccc2c1C=Nc1ccccc1", "activity change, negative = decrease": "-20.7% (inactive)"}, {"smiles": "COc1ccc(CCNC(=O)c2c3c(nc4ccccc24)C(=O)N(C2CCCCC2)C3)cc1OC", "activity change, negative = decrease": "2.98% (inactive)"}, {"smiles": "CCOC(=O)c1c(NC(=O)C(C)Sc2c[nH]c3ccccc23)sc2c1CCC2", "note": "(configuration not stated)", "Potency": "7.94 µM [quencher] (active)"}, {"smiles": "Cc1cc(NC(=O)Nc2ccccc2)n(-c2ccccc2)n1", "activity change, negative = decrease": "-4.86% (inactive)"}, {"smiles": "CCc1ccccc1NC(=O)c1sc2nc3c(cc2c1N)CN(Cc1ccccc1)CC3", "activity change, negative = decrease": "-23% (inactive)"}, {"smiles": "Cc1nn(C)cc1/C=N/NC(=O)c1sc2ccccc2c1Cl", "activity change, negative = decrease": "-17.1% (inactive)"}, {"smiles": "O=C(Nc1cccc(Cl)c1)Nc1ccccc1NS(=O)(=O)c1cccs1", "Potency": "11.2 µM [quencher] (active)"}, {"smiles": "COc1ccccc1CSc1nc2ccccc2[nH]1", "activity change, negative = decrease": "-13.5% (inactive)"}, {"smiles": "CCc1c(C)nc2c(-c3ccccc3)c(C)nn2c1Nc1ccc(NC(C)=O)cc1", "Potency": "17.8 µM [quencher] (active)"}, {"smiles": "CCC(=O)N1CCc2cc(Br)cc(S(=O)(=O)CCC(=O)NCCc3ccc(OC)c(OC)c3)c21", "activity change, negative = decrease": "-12.6% (inactive)"}, {"smiles": "Cc1ccc2onc(CC(=O)N3CCN(c4ccc(Cl)cc4)CC3)c2c1", "activity change, negative = decrease": "2.99% (inactive)"}, {"smiles": "Cc1ccc(CSc2nc3ccsc3c(=O)n2CCC(C)C)cc1", "activity change, negative = decrease": "-17% (inactive)"}, {"smiles": "CCSc1ncnc2c(C#N)c3n(c12)CCCCC3", "activity change, negative = decrease": "-3.57% (inactive)"}, {"smiles": "COc1ccc(Cl)cc1NC(=O)c1sc2nc3c(cc2c1N)CN(C)CC3", "Potency": "10 µM [quencher] (active)"}, {"smiles": "Cc1csc(NC(=O)Nc2ccccc2[N+](=O)[O-])n1", "activity change, negative = decrease": "-19.4% (inactive)"}, {"smiles": "Cc1cc(Nc2ccccc2)n(CCC#N)n1", "activity change, negative = decrease": "4.45% (inactive)"}, {"smiles": "COc1ccc(C(=O)N2CCC(c3nc4ccccc4o3)CC2)cc1", "activity change, negative = decrease": "5.71% (inactive)"}, {"smiles": "CCN(CC)C(=O)CSc1nc2cc3c(cc2c(=O)n1CCCC(=O)NCc1ccc2c(c1)OCO2)OCO3", "activity change, negative = decrease": "0.813% (inactive)"}, {"smiles": "COc1ccc(Cl)cc1NC(=O)c1oc(C)nc1C", "activity change, negative = decrease": "-2.19% (inactive)"}, {"smiles": "COc1ccccc1-c1ccnc2[nH]n(-c3ccccc3)c(=O)c12", "activity change, negative = decrease": "-12.9% (inactive)"}, {"smiles": "CCCc1cc(-c2nc(-c3ccc(C)cc3)cs2)ccn1", "activity change, negative = decrease": "-4.64% (inactive)"}, {"smiles": "COc1ccc(N=C(C)c2sc3ccccc3c2O)cc1", "activity change, negative = decrease": "-23.8% (inactive)"}, {"smiles": "CCOC(=O)c1ccc(CSc2nnc3cc(C)c4ccccc4n23)cc1", "activity change, negative = decrease": "-23.9% (inactive)"}, {"smiles": "CCOC(=O)c1c(NC(=S)Nc2ccccc2C)sc2c1CCC2", "activity change, negative = decrease": "-15.1% (inactive)"}, {"smiles": "CCOc1ccccc1N(C)C(=O)c1cc2c(s1)-c1ccccc1OC2", "activity change, negative = decrease": "-13.1% (inactive)"}, {"smiles": "O=C(N/N=C/c1ccc(OCc2ccccc2)cc1)c1ccc(O)cc1", "activity change, negative = decrease": "-29% (inactive)"}, {"smiles": "COc1ccc(-c2csc(Nc3ccc(O)cc3)n2)cc1", "Potency": "11.2 µM [quencher] (active)"}, {"smiles": "Oc1ccc(CNc2ccccc2O)cc1", "Potency": "17.8 µM [quencher] (active)"}, {"smiles": "COc1ccc(CCNC(=O)c2ccc3c(c2)sc2nc(-c4ccc(C)cc4)cn23)cc1OC", "activity change, negative = decrease": "12.4% (inactive)"}, {"smiles": "CCN(CC)c1ccc(NC(=O)CN2C(=O)c3cccnc3Oc3ccc(Cl)cc32)c(C)c1", "activity change, negative = decrease": "-14% (inactive)"}]}]}
